# Reference: PubChem BioAssay (NCI)
# About 83,000 compounds went through this panel and 20% of them were active in at least one assay; those are over-represented in the sample as a whole.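 Note: values are percent growth. 100 is the growth of untreated cells, values between 100 and 0 indicate rising inhibition; between -100 and 0 indicates cell death.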 Unmarked numbers belong to inactive results. The source made the active and inactive calls. Rule for the calls: active = growth percent below 10; inactive = the rest.
# Columns and labels:
# Assay in all cases: NCI-60 one-dose screen, 48 h (100 = growth as untreated, 0 = no growth, -100 = all killed)
# Settings in all cases: 10 µM unless noted
# NCI-H23 lung = system: NCI-H23 lung
# NCI-H226 lung = system: NCI-H226 lung
# NCI-H322M lung = system: NCI-H322M lung
# HOP-62 NSCLC = system: HOP-62 NSCLC
# NCI-H460 lung = system: NCI-H460 lung
# HOP-92 NSCLC = system: HOP-92 NSCLC
# NCI-H522 lung = system: NCI-H522 lung
# A549/ATCC NSCLC = system: A549/ATCC NSCLC
# 786-0 renal = system: 786-0 renal
# COLO 205 colon = system: COLO 205 colon
# DU-145 prostate = system: DU-145 prostate
# K-562 leukemia = system: K-562 leukemia
# MALME-3M melanoma = system: MALME-3M melanoma
# MDA-MB-231 breast = system: MDA-MB-231 breast
# RXF 393 renal = system: RXF 393 renal
# SF-268 CNS = system: SF-268 CNS
# SF-295 CNS = system: SF-295 CNS
# SF-539 CNS = system: SF-539 CNS
# UACC-257 melanoma = system: UACC-257 melanoma
# M14 melanoma = system: M14 melanoma
Compound,growth (NCI-H23 lung),growth (NCI-H226 lung) [%],growth (NCI-H322M lung),growth (HOP-62 NSCLC),growth (NCI-H460 lung),growth (HOP-92 NSCLC),growth (NCI-H522 lung),growth (A549/ATCC NSCLC),growth (786-0 renal),growth (COLO 205 colon),growth (DU-145 prostate),growth (K-562 leukemia),growth (MALME-3M melanoma),growth (MDA-MB-231 breast),growth (RXF 393 renal),growth (SF-268 CNS),growth (SF-295 CNS),growth (SF-539 CNS),growth (UACC-257 melanoma),growth (M14 melanoma)
CCCCCCCCCCCCCCCCCCn1cc(COc2ccc(C=O)cc2)nn1,90.4%,102,108%,104%,102%,135%,89%,91.2%,94.9%,113%,92.4%,85.9%,106%,110%,113%,93.7%,98.7%,98.5%,109%,92.8%
COc1ccccc1/C=C1\COc2ccc(O)cc2C1=O,101%,102,104%,101%,93.3%,103%,24.6%,84.6%,97.2%,87.6%,96.4%,6.88% (active),79.9%,121%,92.1%,83.9%,104%,92.5%,95.2%,77.8%
Cc1ccc(-c2nc3nc(-c4ccccc4)nc(N4CCN(S(=O)(=O)c5ccccc5)CC4)c3o2)cc1,88.3%,76.5,101%,72.3%,73.3%,95.1%,72.9%,91.5%,61%,125%,96.6%,97.7%,84.2%,72.4%,66.3%,66.8%,74.7%,52.5%,99%,96.7%
CCN(C(=O)N1CCN(c2cc3c(cc2F)c(=O)c(C(=O)O)cn3C2CC2)CC1)c1nc(-c2ccccc2)cs1,6.27% (active),20.9,13.3%,36%,5.27% (active),-18.4% (active),-1.7% (active),12.4%,14.3%,64.1%,27.1%,13.8%,22.1%,5.26% (active),19.7%,25%,8.29% (active),8.47% (active),74.1%,22.9%
CN(C)CCCn1c2nc(=O)[nH]c(=O)c-2nc2cc(Cl)c(Cl)cc21,109%,105,69.1%,117%,107%,88.3%,-23.7% (active),99%,103%,4.28% (active),115%,47.9%,106%,98.6%,111%,108%,99.3%,105%,41.7%,51.1%
O=C(c1cccc(Br)c1)N1CCN(c2ccnc3cc(Cl)ccc23)CC1,79.7%,87.3,92%,95.3%,100%,78.7%,45.1%,73.8%,71.9%,93.7%,93.3%,68.1%,94.3%,91.7%,87%,91.5%,87%,96.9%,85.8%,98.6%
O=C1C(c2c[nH]c3ccccc23)=C(c2coc3cc(Br)ccc23)C(=O)N1O,93.1%,87.1,97.1%,104%,97.2%,92.1%,89.4%,98.4%,94.6%,117%,107%,93.8%,107%,85.9%,105%,98.6%,95.3%,106%,100%,101%
CCCCC#Cc1c(/C=C(\CCCC)SCC)n(C)c(=O)[nH]c1=O,94.1%,93.2,97.7%,94.8%,93.8%,82.8%,79.7%,83.1%,98.5%,108%,110%,72.2%,112%,102%,-12.1% (active),93.7%,114%,98.4%,98.9%,105%
Cc1cc(N2CCCCC2)nc(NCc2cc(Nc3ccnc4cc(Cl)ccc34)ccc2F)n1,22.3%,68.2,-12.7% (active),-49.5% (active),-22.7% (active),-21.9% (active),-57.9% (active),2.71% (active),-80.1% (active),-72.7% (active),-1.6% (active),-31.4% (active),-75% (active),-73.3% (active),-66.2% (active),-17.2% (active),-84.5% (active),-77.7% (active),-64.4% (active),-67.8% (active)
O=C1/C(=C/c2cn(-c3ccccc3)nc2-c2ccccc2)SC(=S)N1c1ccccc1,95%,96.2,99.2%,100%,107%,33.6%,91.3%,105%,105%,117%,102%,104%,94.5%,89.1%,107%,99.1%,97.5%,94.5%,107%,97.2%
CN1C(=O)/C(=C/c2ccc(C(=O)Nc3ncc(Cc4ccccc4Cl)s3)cc2)SC1=S,94.6%,81.4,72.2%,74.2%,79.5%,75.1%,64.2%,72.2%,87.9%,86.2%,73%,71.8%,62.2%,56.7%,69.1%,80.9%,58.4%,77%,89.3%,42.1%
CCNC(=O)Nc1ncccc1OCc1ccc(F)cc1,87.1%,106,105%,95.3%,105%,108%,86.2%,99%,92.8%,115%,97.8%,99.6%,106%,115%,125%,94.3%,97.8%,102%,102%,109%
CCCCCCCCn1ccc2cc(NC(=O)CN3CCN(c4nc(C)cc(N5CCCCC5)n4)CC3)ccc21,86%,86.1,101%,100%,93.7%,102%,76.7%,83.4%,88.4%,84.7%,95.2%,56%,112%,85.7%,86.9%,93.3%,103%,105%,115%,90.6%
N=C1/C(=C2\NC3C=CC=CC3S2)C(c2ccc(Cl)cc2)C2C(=O)N(c3ccccc3)C(=S)N12 (stereo not given),97.4%,91.6,101%,105%,107%,102%,101%,100%,101%,113%,114%,102%,100%,102%,95.7%,99.5%,103%,99.4%,107%,102%
